The campaign covered roughly 1,300 compounds. About 240 (18%) were called active. Not shown: some 8% with an inconclusive outcome. How the calls were made is not given here. These entries were drawn from the full list. Entries with a potency or affinity are not part of this list.

The assay in a line: toxicity to human hepatoma HepG2 cells – cell-based, cherry-picked samples, cytotoxicity control, dose response (AID 1159577). As to conditions: HepG2 cytotoxicity counterscreen, plate reader; series mostly up to 19.5 µM.
For the compound `CO[C@@H]1CN(C)C(=O)c2cc(NC(=O)C3CC3)ccc2OC[C@H](C)N(CC2CCCC2)C[C@H]1C`, the compound was called inactive.
To `CCc1sc(N2[C@@H](C#N)[C@@H](c3ccccc3-c3ccccc3)[C@@H]2CO)nc1C` belongs “inactive”.
The entry for `CC(C)CNC[C@@H]1[C@@H](c2ccccc2)[C@@H](CO)N1Cc1ccc(F)cc1` is “inactive”.
In the case of `CN1c2ccc(C#Cc3cccnc3)cc2[C@@H]2[C@@H](CCN2C(=O)C2CCC2)[C@@H]1CO`, the compound was classed as inactive.
On to `CNC[C@@H]1Oc2cc(C#Cc3cccnc3)ccc2S(=O)(=O)N([C@H](C)CO)C[C@H]1C`, for which the outcome was inactive.
Regarding `COc1cc(CN2CC3(CCN(C(=O)c4cccnc4)CC3)c3c([nH]c4cc(OC)ccc34)[C@@H]2CO)cc(OC)c1`, the compound was classed as inactive.
The entry for `C[C@H]1CN([C@@H](C)CO)C(=O)c2c(c3ccccc3n2C)-c2ccccc2CO[C@@H]1CN(C)Cc1cccc(O)c1` is “inactive”; for `C[C@@H]1CN([C@H](C)CO)C(=O)c2c(c3ccccc3n2C)-c2ccccc2CO[C@@H]1CN(C)Cc1cccc(F)c1` it is “inactive”; for `COc1ccccc1S(=O)(=O)N(C)C[C@H]1OCc2ccccc2-c2c(n(C)c3ccccc23)C(=O)N([C@@H](C)CO)C[C@@H]1C` it is “inactive”.
To `COc1ccccc1S(=O)(=O)N(C)C[C@@H]1OCc2ccccc2-c2c(n(C)c3ccccc23)C(=O)N([C@@H](C)CO)C[C@@H]1C` belongs “inactive”; to `C[C@H](CO)N1C[C@H](C)[C@@H](CN(C)Cc2ccc(Oc3ccccc3)cc2)OCc2ccccc2-c2c(n(C)c3ccccc23)C1=O`, “inactive”.
As for `C[C@H](CO)N1C[C@H](C)[C@@H](CN(C)S(=O)(=O)c2cccc(F)c2)OCc2ccccc2-c2c(n(C)c3ccccc23)C1=O`, the call was inactive.
The entry for `COc1cccc(CN(C)C[C@H]2OCc3ccccc3-c3c(n(C)c4ccccc34)C(=O)N([C@H](C)CO)C[C@@H]2C)c1` is “inactive”; for `C[C@H](CO)N1C[C@H](C)[C@@H](CN(C)Cc2cccc(C(=O)Nc3ccccc3N)c2)OCc2ccccc2-c2c(n(C)c3ccccc23)C1=O` it is “inactive”; for `C[C@H]1CN([C@@H](C)CO)C(=O)c2c(c3ccccc3n2C)-c2ccccc2CO[C@H]1CN(C)C(=O)Nc1ccc(-c2ccccc2)cc1` it is “inactive”.
With `C[C@H](CO)N1C[C@H](C)[C@H](CN(C)S(=O)(=O)c2ccc(Cl)cc2)OCc2ccccc2-c2c(n(C)c3ccccc23)C1=O`, the call was inactive.
The entry for `Cc1ccc(S(=O)(=O)N(C)C[C@H]2OCc3ccccc3-c3c(n(C)c4ccccc34)C(=O)N([C@H](C)CO)C[C@@H]2C)cc1` is “inactive”; for `O=C(C[C@H]1C[C@H]2c3cc(NC(=O)Cc4ccncc4)ccc3O[C@H]2[C@H](CO)O1)NCc1ccccc1` it is “inactive”; for `COc1cccc(NC(=O)N(C)C[C@@H]2Oc3cc(C#Cc4ccccc4)ccc3S(=O)(=O)N([C@H](C)CO)C[C@@H]2C)c1` it is “inactive”.
To `COc1ccc(S(=O)(=O)N(C)C[C@H]2Oc3ncc(-c4ccncc4)cc3C(=O)N([C@H](C)CO)C[C@@H]2C)cc1` belongs “inactive”; to `COc1ccc(C#Cc2ccc3c(c2)O[C@@H](CN(C)C(=O)Nc2cccc(OC)c2)[C@H](C)CN([C@H](C)CO)S3(=O)=O)cc1`, “inactive”; to `C[C@@H]1CN([C@@H](C)CO)C(=O)c2cccc(NC(=O)c3cnccn3)c2O[C@@H]1CN(C)Cc1ccc(-c2ccccc2)cc1`, “inactive”.
The entry for `COc1ccc(NC(=O)N2CCC3(CC2)CN(C(=O)C2CCC2)[C@@H](CO)c2c3c3ccc(OC)cc3n2C)cc1` is “inactive”; for `C[C@@H]1CN([C@@H](C)CO)C(=O)c2c(c3ccccc3n2C)-c2ccccc2CO[C@@H]1CN(C)C(=O)[C@H](C)c1ccccc1` it is “inactive”; for `C[C@H](CO)N1C[C@H](C)[C@@H](CN(C)C(=O)[C@H](C)c2ccccc2)OCc2ccccc2-c2c(n(C)c3ccccc23)C1=O` it is “inactive”.
Take `CO[C@@H]1CN(C)C(=O)c2ccc(NC(=O)NC(C)C)cc2OC[C@@H](C)N(Cc2ccccc2)C[C@H]1C`: the outcome was inactive.
To `COc1cccc(NC(=O)N2[C@H](CO)[C@H](c3ccccc3)[C@H]2CNCC(C)C)c1` belongs “inactive”; to `COc1ccc(-c2ccccc2[C@H]2[C@@H](C#N)N(C(=O)NC3CCCC3)[C@H]2CO)cc1`, “inactive”.
The entry for `C[C@@H]1CN([C@@H](C)CO)C(=O)Cc2cc(NC(=O)Nc3ccc4c(c3)OCO4)ccc2O[C@@H]1CN(C)CC1CC1` is “inactive”; for `C[C@@H]1CN([C@@H](C)CO)C(=O)c2cc(NC(=O)Nc3ccc(C(F)(F)F)cc3)ccc2O[C@H]1CN(C)C(=O)Nc1cccc2ccccc12` it is “inactive”; for `COc1ccc(NC(=O)Nc2ccc3c(c2)CC(=O)N([C@H](C)CO)C[C@H](C)[C@@H](CN(C)CC2CCCCC2)O3)cc1` it is “inactive”.
`C[C@H](CO)N1C[C@H](C)[C@H](CN(C)CC2CC2)Oc2ccc(NC(=O)Nc3cccc4ccccc34)cc2CC1=O`: the compound was classed as inactive.
For `C[C@H](CO)N1C[C@H](C)[C@H](CN(C)CC2CC2)Oc2ccc(NS(=O)(=O)c3ccc(Cl)cc3)cc2CC1=O`, the outcome was inactive.
Consider `C[C@@H]1CN([C@@H](C)CO)C(=O)c2cc(NC(=O)C3CC3)ccc2O[C@H]1CN(C)CC1CCCCC1`, for which the result was inactive.
In the case of `COc1ccc(C#Cc2ccc3c(c2)O[C@@H](CN(C)S(=O)(=O)c2ccccc2F)[C@@H](C)CN([C@H](C)CO)S3(=O)=O)cc1`, the outcome was inactive.
To `OC[C@@H]1[C@@H](c2ccccc2)C2(CN(CC3CC3)C2)N1Cc1ccc(F)cc1` belongs “inactive”; to `COCC(=O)Nc1ccc2c(c1)C(=O)N(C)C[C@H](OC)[C@H](C)CN(Cc1cc(F)ccc1F)[C@H](C)CO2`, “inactive”.
For `COc1ccc(NC(=O)N(C)C[C@H]2Oc3c(NC(=O)Nc4ccccc4)cccc3C(=O)N([C@@H](C)CO)C[C@H]2C)cc1`, the compound was classed as inactive.
Take `COc1ccc(S(=O)(=O)N(C)C[C@@H]2Oc3c(NC(=O)Nc4cccc5ccccc45)cccc3C(=O)N([C@H](C)CO)C[C@@H]2C)cc1`: the call was inactive.
To `COc1ccc(S(=O)(=O)Nc2cccc3c2O[C@H](CN(C)Cc2ccc(-c4ccccc4)cc2)[C@@H](C)CN([C@H](C)CO)C3=O)cc1` belongs “inactive”.
For the compound `C[C@H](CO)N1C[C@H](C)[C@@H](CN(C)Cc2ccc(-c3ccccc3)cc2)Oc2c(NC(=O)c3ccc(-c4nccs4)cc3)cccc2C1=O`, the result was inactive.
The entry for `COc1ccc(S(=O)(=O)N(C)C[C@H]2Oc3c(NC(=O)Nc4cccc5ccccc45)cccc3C(=O)N([C@@H](C)CO)C[C@H]2C)cc1` is “inactive”; for `COc1ccc(CN(C)C[C@@H]2Oc3c(NC(=O)c4ccc(-c5nccs5)cc4)cccc3C(=O)N([C@@H](C)CO)C[C@H]2C)cc1` it is “inactive”; for `COc1ccc2c3c([nH]c2c1)[C@H](CO)N(Cc1ccc(F)cc1)CC31CCN(C(C)=O)CC1` it is “inactive”.
As to `CNC[C@H]1Oc2ncc(-c3ccc(OC)cc3)cc2C(=O)N([C@H](C)CO)C[C@H]1C`, the outcome was inactive.
To `C[C@@H]1CN([C@@H](C)CO)C(=O)c2cc(NC(=O)Nc3ccc4c(c3)OCO4)ccc2O[C@H]1CN(C)C(=O)Nc1cccc2ccccc12` belongs “inactive”; to `C[C@H]1CN([C@@H](C)CO)S(=O)(=O)c2ccc(C#Cc3ccncc3)cc2O[C@H]1CN(C)S(=O)(=O)c1ccc(F)cc1`, “inactive”.
To `COc1cccc(NC(=O)N(C)C[C@@H]2Oc3cc(C#Cc4ccc(F)cc4)ccc3S(=O)(=O)N([C@H](C)CO)C[C@@H]2C)c1` belongs “inactive”; to `CC(C)CC#Cc1ccc2c(c1)O[C@H](CN(C)S(=O)(=O)c1ccc(F)cc1)[C@@H](C)CN([C@@H](C)CO)S2(=O)=O`, “inactive”.
`C[C@@H]1CN([C@@H](C)CO)S(=O)(=O)c2ccc(/C=C/c3ccccc3)cc2O[C@H]1CN(C)Cc1cccnc1`: the outcome was inactive.
To `C[C@@H]1CN([C@@H](C)CO)S(=O)(=O)c2ccc(/C=C/c3ccccc3)cc2O[C@H]1CN(C)C(=O)C1CC1` belongs “inactive”; to `COc1ccccc1S(=O)(=O)N(C)C[C@@H]1Oc2cc(C#CCC(C)C)ccc2S(=O)(=O)N([C@@H](C)CO)C[C@H]1C`, “inactive”.
To `COc1ccc(NC(=O)N(C)C[C@H]2Oc3cc(C#CCC(C)C)ccc3S(=O)(=O)N([C@H](C)CO)C[C@H]2C)cc1` belongs “inactive”.
In the case of `COc1ccccc1S(=O)(=O)N(C)C[C@@H]1Oc2cc(C#CCC(C)C)ccc2S(=O)(=O)N([C@@H](C)CO)C[C@@H]1C`, the compound was called inactive.
Turning to `COc1cccc(NC(=O)N(C)C[C@@H]2Oc3cc(C#Cc4ccc(F)cc4)ccc3S(=O)(=O)N([C@@H](C)CO)C[C@@H]2C)c1`, the outcome was inactive.
To `CCCC(=O)N1CCC2(CC1)CN[C@@H](CO)c1[nH]c3cc(OC)ccc3c12` belongs “inactive”; to `N#C[C@@H]1[C@H](c2ccccc2C2=CCCCC2)[C@@H](CO)N1S(=O)(=O)c1ccccc1`, “inactive”; to `COc1ccc(C#Cc2ccc3c(c2)[C@@H]2[C@@H](CCN2C(=O)C2CC2)[C@H](CO)N3)cc1`, “inactive”.
On to `COCC(=O)N1CC2(C1)CN(Cc1cccc(Cl)c1)[C@@H](CO)c1[nH]c3cc(OC)ccc3c12`, for which the outcome was inactive.
To `CCC(=O)Nc1ccc2c(c1)OC[C@H](C)N(Cc1ccccn1)C[C@H](C)[C@H](OC)CN(C)C2=O` belongs “inactive”.
As for `CN(C)CC#Cc1cccc(-c2nc(C(=O)N[C@@H]3CCN(Cc4ccccc4)C3)cc3c2[C@H](CCO)N(S(=O)C(C)(C)C)C3)c1` (stereo not given in full), the call was inactive.
Consider `COc1ccc(C#Cc2ccc3c(c2)O[C@@H](CN(C)S(=O)(=O)c2ccccc2F)[C@@H](C)CN([C@@H](C)CO)S3(=O)=O)cc1`, for which the call was inactive.
To `COc1ccc2c3c([nH]c2c1)[C@H](CO)N(Cc1cc(F)ccc1F)CC31CCN(C(C)=O)CC1` belongs “inactive”.
To `CN1C[C@H]2[C@@H](c3ccccc31)[C@H](CO)N2Cc1ccccc1F` belongs “inactive”; to `COc1cccc(NC(=O)N2[C@@H](CO)[C@@H](c3ccccc3)[C@@H]2CNCC(C)C)c1`, “inactive”.

The values above are taken from PubChem BioAssay AID1159577 (Broad Institute, 2015).
